Source: PubChem BioAssay
Several values for one entry are separate records, joined by “and”; a condition that tells them apart may be missing. Equal entries are not always repeated. For part of these data: Entries with a potency or affinity are not part of this list. Activity calls are given as the source filed them. Cut-off read from the data, not from the text of the source, unless noted: active = parasite load remaining mostly below about 12% (no sharp cut-off); inactive = mostly above about 10%.

Key:
[1] = P. berghei load reduction in hepatocytes – cell-based, HepG2, luciferase luminescence, HepG2 viability, primary screen (AID 624349);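 note: 100% = mean of DMSO negative control wells on the same plate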; settings: P. berghei liver stage in HepG2, luciferase luminescence, concentration not given here; parasite load remaining: stronger effect = lower value; viability: measured here: HepG2 viability without parasites
[2] = Wnt pathway potentiators raising nuclear beta-catenin – imaging, WNT3A-conditioned medium, mouse C2C12, NPC library, primary screen (AID 1117326; in the data active = nuclear beta-catenin stimulation mostly above about 4.2%, no sharp cut-off; inactive = mostly below about 10%); settings: stronger effect = higher value
[3] = stimulators of insulin release from INS-1E, primary screen, cell-based, 5 mM glucose, NPC library (AID 1117329;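 active = compound raises insulin release from rat beta cells at 5 mM glucose, no numeric limit stated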); settings: rat INS-1E insulin secretion, at 10 µM, stronger effect = higher value
[4] = growth inhibition of GSK3B-pretreated HCT116 cells – cell-based, CellTiter-Glo, 0.2 to 20 µM (AID 1117336;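 active = compounds lowering colon cancer cell viability after pretreatment blocking the GSK3B kinase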); settings: HCT116 viability after GSK3B inhibitor, at 20 µM, stronger effect = higher value
[5] = inhibition of endothelial tube formation, primary screen, imaging, VEGF stimulated, CD31 staining, tube area, NPC library (AID 1117340;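 active = compound that reduces growth-factor-driven endothelial tube area in a mixed cell culture, no cutoff stated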); settings: VEGF-stimulated ADSC/ECFC co-culture, at 10 µM, stronger effect = higher value
[6] = GLP1 release stimulators, primary, NCI-H716, NPC library (AID 1117341;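 active = compound raises GLP1 secretion from the human gut endocrine cells, with no numeric limit stated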); settings: NCI-H716 cells, at 10 µM, stronger effect = higher value
[7] = HCT116 colon cancer cell growth inhibition, primary screen, CellTiter-Glo luminescence, NPC library (AID 1117342;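 active = compounds that lower survival of HCT116 colon cancer cells in the luminescence readout, no numeric limit stated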); settings: at 20 µM (top of the series)
[8] = reduced SW480 viability measured with CellTiter-Glo, NPC library, primary (AID 1117343;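 active = compounds that lower viability of the colon cancer cells in the luminescence readout, with no numeric limit stated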); settings: CellTiter-Glo luminescence; at 20 µM (top of the series)
[9] = NPC library primary testing for decreased DLD-1 cell viability via CellTiter-Glo (AID 1117346;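 active = compounds that lower survival of DLD-1 colon cancer cells in the luminescence readout, no cutoff given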); settings: DLD-1 viability, CellTiter-Glo luminescence; at 20 µM (top of the series)
[10] = tested on: Hepatitis C virus NS3 helicase; assay: blockers of NS3h binding to ssDNA – biochemical, fluorescence polarization, LOPAC1280 library, primary screen (AID 687035; in the data active = inhibition above about 37%); settings: Purified HCV NS3 helicase, Cy5-dT15 ssDNA binding fluorescence polarization; stronger effect = higher value; concentration not given here
[11] = compounds altering Cy5-DNA-NS3h complex signal – biochemical, LOPAC1280, artefact control for HCV NS3 helicase inhibitor project (AID 687037; call rule not given here); settings: Cy5-DNA-NS3h complex fluorescence interference counterscreen
[12] = signal quenchers or enhancers, Cy5 substrate/SSB – biochemical, NIH Clinical Collection, E. coli SSB, artefact control for HCV NS3 helicase inhibitor project (AID 743268; call rule not given here); settings: Cy5-oligo bound E. coli SSB, fluorescence interference
[13] = tested on: Hepatitis C virus NS3 helicase; assay: blockers of NS3h binding to DNA – biochemical, fluorescence polarization, NIH Clinical Collection, primary screen (AID 743270; call rule not given here); settings: NS3 helicase binding to Cy5-dT15 DNA, stronger effect = higher value, concentration not given here
[14] = molecular target: Single-stranded DNA-binding protein (Escherichia coli (strain K12)) (UniProt P0AGE0); assay: SSB-ssDNA binding inhibitors – biochemical, fluorescence polarization, NIH Clinical Collection, counter-screen for HCV NS3 helicase inhibitor project (AID 743271; in the data active = inhibition above about 28%); settings: E. coli SSB-DNA binding, stronger effect = higher value, concentration not given here
[15] = compounds distorting NS3 helicase fluorescence signal – biochemical, NIH Clinical Collection, artefact control for HCV NS3 helicase inhibitor project (AID 743272; call rule not given here;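 note: HCV NS3 helicase with a Cy5 labelled single stranded DNA probe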); settings: fluorescence interference counterscreen, HCV NS3 helicase assay; stronger effect = lower value
[16] = tested on: Neuropilin-2 / VEGF-C interaction (human); assay: small molecules blocking Neuropilin-2/VEGF-C interaction – biochemical, microplate binding format, z-score (AID 743281; call rule not given here); settings: microplate NRP2/VEGF-C binding assay; stronger effect = lower value
[17] = molecular target: Calcium-dependent protein kinase 1 (Plasmodium falciparum (isolate 3D7)) (UniProt P62344); assay: PfCDPK1 kinase inhibitors, biochemical, TCAMS library (AID 1159585; cut-off not given, nearly all actives have IC50 up to about 0.98 µM;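 note: inhibitors leave more ATP so luminescence rises with inhibition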); settings: recombinant PfCDPK1, Kinase-Glo ATP depletion luminescence
Chain of Calcium-dependent protein kinase 1 (Plasmodium falciparum (isolate 3D7)) (P62344 whole entry, looked up): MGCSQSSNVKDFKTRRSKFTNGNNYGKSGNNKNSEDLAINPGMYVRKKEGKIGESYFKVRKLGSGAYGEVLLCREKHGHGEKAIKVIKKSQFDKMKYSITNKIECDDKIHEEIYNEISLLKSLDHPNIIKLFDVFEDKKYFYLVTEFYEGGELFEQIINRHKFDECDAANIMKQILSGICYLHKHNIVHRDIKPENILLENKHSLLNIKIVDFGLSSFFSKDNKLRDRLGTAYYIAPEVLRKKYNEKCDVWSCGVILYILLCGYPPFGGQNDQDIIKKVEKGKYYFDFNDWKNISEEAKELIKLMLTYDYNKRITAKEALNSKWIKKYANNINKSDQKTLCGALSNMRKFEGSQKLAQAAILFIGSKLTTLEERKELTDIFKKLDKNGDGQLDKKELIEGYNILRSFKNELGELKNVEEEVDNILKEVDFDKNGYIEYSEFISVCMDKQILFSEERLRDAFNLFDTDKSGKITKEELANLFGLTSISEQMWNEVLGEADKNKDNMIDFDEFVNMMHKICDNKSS

[18] = molecular target: Plasmodium falciparum protein kinase 6 (PK6, PF3D7_1337100) (UniProt Q8IDW1); assay: PfPK6 kinase inhibitors, biochemical, TCAMS library (AID 1159586; call rule not given here); settings: recombinant PfPK6, Kinase-Glo ATP depletion luminescence
Chain of Plasmodium falciparum protein kinase 6 (PK6, PF3D7_1337100) (Q8IDW1 1-305): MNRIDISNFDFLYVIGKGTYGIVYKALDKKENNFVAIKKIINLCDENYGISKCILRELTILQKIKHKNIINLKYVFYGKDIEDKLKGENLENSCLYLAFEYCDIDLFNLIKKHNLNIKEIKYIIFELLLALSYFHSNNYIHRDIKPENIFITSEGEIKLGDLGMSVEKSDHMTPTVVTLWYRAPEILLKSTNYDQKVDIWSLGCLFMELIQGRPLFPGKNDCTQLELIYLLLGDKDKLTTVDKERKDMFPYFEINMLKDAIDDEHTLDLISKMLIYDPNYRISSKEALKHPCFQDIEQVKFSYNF

Compound	parasite load remaining [1]	viability [1]	nuclear beta-catenin stimulation ([2]; at 10 µM)	nuclear beta-catenin stimulation ([2]; stimulation, at 2 µM) [%]	insulin secretion stimulation [3]	viability decrease [4]	tube area decrease [5]	GLP1 secretion stimulation [6]	inhibition of viability [7]	viability decrease (inhibition) [8]	viability decrease (inhibition) [9]	inhibition [10]	fluorescence ratio (interference) [11]	fluorescence ratio [12]	inhibition [13]	inhibition [14]	fluorescence ratio [15]	z-score [16]	outcome [17]	outcome [18]
Oc1ccc(OCc2ccccc2)cc1	144% (inactive)	102%	2.5% (inactive)	1.1	-0.6% (inactive)	-36.6% (inactive)	0.5% (inactive)	2.7% (inactive)	-6.37% (inactive)	5.3% (inactive)	4.6% (inactive)	–	–	–	–	–	–	–	–	–
COc1cc(C(=O)OCCCN2CCCN(CCCOC(=O)c3cc(OC)c(OC)c(OC)c3)CC2)cc(OC)c1OC	44% (inactive) and 120% (inactive) and 14% (inactive)	47.9% and 91.2% and 76.5%	1.3% (inactive)	1.7	79.2% (active)	38.2% (inactive)	4.6% (inactive)	7.5% (inactive)	77.6% (active)	92.3% (active)	24% (inactive)	-3% (inactive)	1 (inactive)	–	–	–	–	–	–	–
O=P(O)(O)C(O)(Cc1cccnc1)P(=O)(O)O	12.3% (inactive) and 1.41% (inactive)	96.3% and 95%	-1.2% (inactive)	-0.8	-1.8% (inactive)	5.7% (inactive)	18.1% (inactive)	0.1% (inactive)	5.33% (inactive)	-18.5% (inactive)	-4.9% (inactive)	–	–	–	–	–	–	–	–	–
O=C(O)CN1C(=O)c2cccc3cccc(c23)C1=O	30.8% (inactive)	96.3%	-0.2% (inactive)	0.9	-1.8% (inactive)	-2.7% (inactive)	-6.3% (inactive)	1.6% (inactive)	-17.1% (inactive)	22.8% (inactive)	2.05% (inactive)	–	–	–	–	–	–	–	–	–
CO[C@@H]1[C@@H](OC(N)=O)[C@@H](O)[C@H](Oc2ccc3c(O)c(NC(=O)c4ccc(O)c(CC=C(C)C)c4)c(=O)oc3c2C)OC1(C)C	96.3% (inactive) and 84% (inactive)	73.9% and 88.8%	-0.7% (inactive)	1.5	-0.3% (inactive)	-78.9% (inactive)	-1.9% (inactive)	0.7% (inactive)	-1.6% (inactive)	-22.2% (inactive)	-21.8% (inactive)	–	–	–	–	–	–	–	–	–
c1cnc(N2CCN(Cc3ccc4c(c3)OCO4)CC2)nc1	105% (inactive) and 100% (inactive) and 31.2% (inactive)	78.5% and 71.3% and 101%	0.7% (inactive)	4.1	1% (inactive)	-13.4% (inactive)	-4.5% (inactive)	10.3% (inactive)	4.13% (inactive)	-7.2% (inactive)	-20% (inactive)	-1% (inactive)	1 (inactive)	1.01 (inactive)	-5.94% (inactive)	-0.87% (inactive)	0.96 (inactive)	-0.0568 (inactive)	–	–
CN(C)c1ccc2nc3ccc(=[N+](C)C)cc-3sc2c1	0.205% (inactive)	47.9%	3.1% (inactive)	2.2	-1.1% (inactive)	98.6% (active)	103% (active)	280% (active)	97.8% (active)	65.3% (active)	44.2% (inactive)	–	–	–	–	–	–	–	–	–
CCOC(=O)c1ncn2c1CN(C)C(=O)c1cc(F)ccc1-2	6.63% (inactive) and 66.3% (inactive)	73.1% and 107%	0.8% (inactive)	-0.7	1.6% (inactive)	-39.4% (inactive)	-3.4% (inactive)	0.1% (inactive)	0.15% (inactive)	17.1% (inactive)	4% (inactive)	-4% (inactive)	1 (inactive)	1.05 (inactive)	1.98% (inactive)	-0.1% (inactive)	0.99 (inactive)	-0.197 (inactive)	–	–
C[C@H](NC(CCc1ccccc1)C(=O)O)C(=O)N1CCC[C@H]1C(=O)O (some centres undefined)	94.1% (inactive) and 49.6% (inactive)	70.8% and 156%	-0.9% (inactive)	-2.8	0.1% (inactive)	-6.3% (inactive)	-8% (inactive)	1.4% (inactive)	2.7% (inactive)	-8.4% (inactive)	-2.7% (inactive)	-5% (inactive)	1 (inactive)	1.07 (inactive)	1.19% (inactive)	2.98% (inactive)	1 (inactive)	0.126 (inactive)	–	–
Cc1cnc(C(=O)O)c[n+]1[O-]	22.9% (inactive)	79.5%	2.4% (inactive)	1.1	3.6% (inactive)	-16.5% (inactive)	9.6% (inactive)	-4.7% (inactive)	3% (inactive)	14.8% (inactive)	-0.8% (inactive)	–	–	–	–	–	–	–	–	–
COc1cc2c(cc1OC)-c1cc(=Nc3c(C)cc(C)cc3C)n(C)c(=O)n1CC2	22.9% (inactive)	56.5%	1.1% (inactive)	-0.6	1.3% (inactive)	91.5% (active)	-11.8% (inactive)	12.7% (inactive)	71.2% (active)	120% (active)	66.5% (active)	1% (inactive)	0.9 (inactive)	–	–	–	–	–	inactive	inactive
CNC[C@H](O)[C@@H](O)[C@H](O)[C@H](O)CO	64.5% (inactive)	224%	-1.8% (inactive)	-1.1	0.7% (inactive)	-9.2% (inactive)	-17.1% (inactive)	10.1% (inactive)	4.6% (inactive)	0.6% (inactive)	15.4% (inactive)	–	–	–	–	–	–	–	–	–
